Assay results reported in the supplement of paper PMC6555819.

Columns and labels:
Test in all cases: PBM binding z-score (relative to random genomic background probes); higher = stronger binding; sequences stand for … in GC…GCGATTGACAGCGTAGAATGAAGG
[1] = system: FXR:RXRa (NR concentration 270 nM, RXRa partner concentration 90 nM)
In short: (§1)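 Ligand-free nuclear receptor dimers were bound for 1 h to custom Agilent 4×180K protein-binding microarrays. Detection used antibodies against each partner (one per run). Binding z-scores rest on regression-normalized fluorescence, with random background probes as the reference.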

[2] = system: LXRa:RXRa (NR concentration 270 nM, RXRa partner concentration 90 nM)
In short: as §1

[3] = system: LXRa homodimer (NR concentration 270 nM)
In short: as §1

[4] = system: LXRb:RXRa (NR concentration 270 nM, RXRa partner concentration 90 nM)
In short: as §1

[5] = system: LXRb homodimer (NR concentration 270 nM)
In short: as §1

[6] = system: PPARa:RXRa (NR concentration 270 nM, RXRa partner concentration 90 nM)
In short: as §1

[7] = system: PPARg:RXRa (NR concentration 180 nM, RXRa partner concentration 90 nM)
In short: as §1

[8] = system: PPARg:RXRa 270nM:90nM, anti-RXR (NR concentration 270 nM, RXRa partner concentration 90 nM)
In short: as §1

[9] = system: PPARg:RXRa 30nM:10nM, anti-RXR (NR concentration 30 nM, RXRa partner concentration 10 nM)
In short: as §1

[10] = system: PPARg:RXRa 90nM:30nM, anti-RXR (NR concentration 90 nM, RXRa partner concentration 30 nM)
In short: as §1

[11] = system: PPARg:RXRa DBDmut IVT, anti-RXR (DBD mutation: RXRa K156A/R161A, NR concentration 270 nM, RXRa partner concentration 90 nM)
In short: as §1

[12] = system: PPARg:RXRa IVT, anti-PPARg (NR concentration 270 nM, RXRa partner concentration 90 nM)
In short: as §1

[13] = system: PPARg DBDmut:RXRa IVT, anti-PPARg (DBD mutation: PPARg1 K132A/R137A, NR concentration 270 nM, RXRa partner concentration 90 nM)
In short: as §1

[14] = system: PPARg DBDmut IVT, anti-PPARg (DBD mutation: PPARg1 K132A/R137A, NR concentration 270 nM)
In short: as §1

[15] = system: PPARg homodimer (NR concentration 180 nM)
In short: as §1

[16] = system: PXR:RXRa (NR concentration 270 nM, RXRa partner concentration 90 nM)
In short: as §1

[17] = system: PXR homodimer (NR concentration 270 nM)
In short: as §1

[18] = system: RARa:RXR (NR concentration 270 nM, RXRa partner concentration 90 nM)
In short: as §1

[19] = system: RARa homodimer (NR concentration 270 nM)
In short: as §1

[20] = system: RARb:RXRa (NR concentration 270 nM, RXRa partner concentration 90 nM)
In short: as §1

| Sequence | PBM binding z-score [1] | PBM binding z-score [2] | PBM binding z-score [3] | PBM binding z-score [4] | PBM binding z-score [5] | PBM binding z-score [6] | PBM binding z-score [7] | PBM binding z-score [8] | PBM binding z-score [9] | PBM binding z-score [10] | PBM binding z-score [11] | PBM binding z-score [12] | PBM binding z-score [13] | PBM binding z-score [14] | PBM binding z-score [15] | PBM binding z-score [16] | PBM binding z-score [17] | PBM binding z-score [18] | PBM binding z-score [19] | PBM binding z-score [20] |
| --- | --- | --- | --- | --- | --- | --- | --- | --- | --- | --- | --- | --- | --- | --- | --- | --- | --- | --- | --- | --- |
| ATATGTAGCTTATCGGGTCATTCAGTTTGCGCAT | 2.02 | 2.21 | 1.13 | 2.2 | 1.08 | 2.5 | 0.837 | 0.994 | 0.318 | 0.857 | 1.01 | 1.81 | 1.36 | 1.64 | 1.05 | 3.2 | 8.3 | 2.8 | 0.765 | 1.72 |
| ATACCAAGTTGATCGTGAGGTCGTTGATACTAAC | 1.48 | 1.03 | 0.823 | 1.31 | 0.171 | 1.22 | 0.148 | 0.229 | 0.0312 | 0.0356 | -0.0424 | -0.015 | 0.231 | 0.701 | 1.02 | 2.78 | 1.61 | 1.78 | 1.04 | 0.897 |
| TCAGACAGGTGAAGGCAACTCAGGTACGCAGTCG | 0.773 | 0.656 | -0.307 | 0.471 | -0.243 | 0.995 | 0.701 | 1.77 | 3.36 | 2.58 | 2.4 | 0.632 | -0.586 | -0.648 | 0.236 | 0.249 | -0.101 | 0.507 | -0.314 | 0.923 |
| TCTTGTAGATCAACAGGAGATTAAGAAAGATCGA | -0.494 | -0.198 | -0.713 | -0.321 | -0.695 | 0.133 | 0.237 | 0.964 | 2.14 | 1.68 | 1.37 | 0.548 | 1.52 | 0.865 | -0.322 | -0.306 | -0.21 | -0.526 | -0.298 | -0.393 |
| CCTCGGAGGACAGAAGGGCAGAGCTGTCCGCTTT | -0.424 | -0.658 | -0.967 | -0.952 | -1.04 | -1.11 | -0.572 | -0.994 | -1.32 | -1.13 | -0.39 | -0.863 | -1.35 | -1.74 | -0.82 | -0.857 | -0.749 | -0.782 | -0.361 | 1.2 |
| TCATATAGGTAAACAGGTTAAAGTCCGTAAGTTA | 0.775 | 1.24 | 0.749 | 1.34 | 0.393 | 2.69 | 2.85 | 3.9 | 4.25 | 3.91 | 4.76 | 4.3 | 1.02 | 1.02 | 1.31 | 1.29 | 0.911 | 1.79 | 1.77 | 0.998 |
| CGAACTAGGTCATTGACAAGACAGTGAATAGTAA | 3.79 | 2.42 | 0.115 | 2.04 | -0.0491 | 4.5 | 7.38 | 6.17 | 3.72 | 5.54 | 8.29 | 8.45 | 3.1 | 1.15 | 0.882 | 1.26 | 0.00701 | 1.79 | 0.336 | 3.61 |
| TCTTGTAGATTAACAGGAGGTTAAGAAAGATCGA | 0.498 | 1.41 | 0.483 | 0.95 | -0.0109 | 1.06 | 0.145 | 1.41 | 2.67 | 1.89 | 1.1 | 0.0101 | -0.776 | 0.403 | -0.439 | 0.578 | 0.157 | 1.25 | 0.212 | 0.685 |
| CAAACTAGGTCAGAACAGGACAGTGAAGGATGAT | 1.81 | 1.26 | 0.299 | 0.616 | 0.235 | 3.34 | 5.81 | 4.56 | 2.45 | 3.64 | 7.14 | 7.34 | 4.2 | 3.64 | 1.77 | 1.06 | 0.211 | 1.32 | 1.02 | 3.24 |
| ATCGAGAGGTCGAGGTGAGTATAGAGAAAGGGAA | 2.84 | 2.37 | -0.153 | 1.78 | -0.102 | 3.68 | 2.19 | 2.16 | 0.414 | 1.15 | -0.102 | 1.75 | 0.955 | 0.168 | 0.817 | 1.9 | -0.0163 | 2.63 | -0.363 | 3.14 |
| ATCTCTAGGTAACAAGTTCAGTGATAGAGAGGAC | 0.623 | 0.613 | 0.594 | 0.524 | 1.01 | 1.34 | 1.67 | 1.87 | 1.19 | 1.53 | 3.07 | 2.7 | 1.93 | 1.91 | 1.18 | 1.7 | 1.97 | 0.777 | 1.13 | 1.69 |
| CGTCCAAGGTCAGCCGGTCAGTGAAAGCGACGTG | 5.37 | 3.63 | 0.364 | 2.5 | -0.165 | 4.18 | 2.43 | 3.24 | 0.459 | 1.79 | 2.51 | 2.75 | -0.217 | -1.45 | 2.55 | 2.9 | 0.408 | 3.71 | 0.671 | 5 |
| CAAACTAAGTCACGAAAGGTCAAAGTCGAATGAC | 5.23 | 6.68 | 6.01 | 5.99 | 2.17 | 5.89 | 4.13 | 4.96 | 2.48 | 4.04 | 2.8 | 3.64 | 0.905 | 0.93 | 3.63 | 6.08 | 2.1 | 6.41 | 1.43 | 4.83 |
| CAAACTAGGTCACGAAAGGTCAAGGTCGAATGAC | 7.28 | 7.82 | 6.86 | 6.75 | 1.7 | 6.43 | 10.6 | 8.38 | 7.12 | 8.5 | 8.73 | 9.06 | 5.16 | 2.59 | 5.42 | 6.88 | 3.03 | 7.71 | 3.81 | 5.62 |
